Calls of active or inactive are those of the source.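 Rule for the calls, unless noted: active = fluorescence slope after compound addition differing from the mean of all screened samples at 99.7% confidence, in either direction; inactive = the rest.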

A short description of experiment [1]: inhibitors of TNFa-induced NFkB p65 translocation, primary screen, imaging, HUVEC, MLSMR starter and 10KST1 sets (AID 438;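 active = inhibition above 20% together with a positive visual image hit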;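 note: compound added about 3h40 before a 20 min TNFalpha stimulation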;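 for inhibition: signal is the nuclear over cytoplasmic p65 intensity ratio per well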). To be noted: HUVEC TNFa-induced p65 nuclear translocation; cell count: measured here: nuclei count (cytotoxicity indicator), at 2.08 µM; inhibition: at 2 µM, stronger effect = higher value, 0% TNFa-plus-vehicle, 100% no-TNFa wells.
A short description of experiment [2]: inhibitors of mutant huntingtin aggregation, primary screen, imaging, exon1htt(103Q)mCFP cells, high-content imaging (AID 483;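 active = visual image review flags a hit and inhibition of aggregation exceeds 20%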;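 note: compound exposure lasted 3 days before fixation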;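 for nuclei count: percent of the per-plate median nuclei count of sample wells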). To be noted: exon1htt(103Q)mCFP cell line, aggregate imaging, at 2 µM; inhibition of aggregation: stronger effect = higher value; nuclei count: measured here: cell count, toxicity.
Experiment [3] is described as follows: inhibitors of E-selectin induction by TNFa, primary screen, imaging, HUVEC, immunofluorescence, MLSMR starter and 10KST1 sets (AID 487;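 active = visually confirmed hit in the image check and inhibition above 20%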;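 for inhibition: signal is fraction of cell area covered by stained E-selectin grains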;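 for nuclei count: 100% = median nuclei count of all wells on the same plate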). To be noted: HUVEC TNFalpha-induced E-selectin immunofluorescence imaging, at 2 µM; inhibition: stronger effect = higher value; nuclei count: measured here: cell number, toxicity.
The target in experiment [4] is Voltage-gated potassium channel subunit beta-2 (Rattus norvegicus) (UniProt P62483). Briefly: KvBeta enzyme negative modulators, primary screen, biochemical, NADPH fluorescence (AID 622;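 active = fluorescence slope higher than the sample average by over 3 SD, cut at about -0.22 in these data, passing the limit was not always enough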;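 note: slope of raw intensity against log time taken from 70 to 1610 s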). Particulars: recombinant KvBeta, 4-cyanobenzaldehyde reduction, at 10 µM, stronger effect = higher value.
Experiment [5] shares this target. Briefly: KvBeta positive modulators, primary screen, biochemical, NADPH fluorescence (AID 623;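 active = NADPH fluorescence slope more negative than the mean of all samples by about 3 SD, 99.7% confidence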;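 note: fluorescence intensity change per second fitted from 20 to 320 s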). To be noted: Recombinant KvBeta, NADPH fluorescence decrease slope, 10 min; at 10 µM; stronger effect = lower value.
Experiment [6] deals with Alpha-2C adrenergic receptor (Homo sapiens) (UniProt P18825). Briefly: modulators of alpha2C/GIRK thallium flux, primary screen, cell-based, HEK293 alpha2C/GIRK1/2 (AID 624).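 Note: slope of fluorescence ratio to pre-addition baseline per second over 15 to 24 s.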 To be noted: thallium flux BTC fluorescence, at 10 µM, actives lie on both sides.
The nature of experiment [7]: inhibitors of Sendai virus-induced IRF3 signaling, primary screen, TLR/RLR signaling modifier project, cell-based, Sendai virus stimulus, luciferase, 10K MLSCN set (AID 602276;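 active = inhibition at or above 50% at 10 µM; inactive = inhibition below 50%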;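 note: firefly luciferase from ISG56 promoter only with Renilla not read in this screen; 0% = Sendai virus plus DMSO and 100% = medium plus DMSO without virus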). To be noted: HEK293 RL24 IRF3 luciferase reporter, at 10 µM, stronger effect = higher value. (In a reporter assay the amount or activity of a reporter protein is the signal.)
Experiment [8] is described as follows: inhibitors of poly I:C-induced TLR3 signaling, primary screen, cell-based, poly I:C stimulus, luciferase, 10K MLSCN set (AID 602277;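 active = inhibition of the reporter signal at or above 50%; inactive = inhibition below 50%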). To be noted: HEK293-TLR3 RL24 IRF3 luciferase reporter, at 10 µM, stronger effect = higher value.

Chain of Voltage-gated potassium channel subunit beta-2 (Rattus norvegicus) (P62483 whole entry, looked up): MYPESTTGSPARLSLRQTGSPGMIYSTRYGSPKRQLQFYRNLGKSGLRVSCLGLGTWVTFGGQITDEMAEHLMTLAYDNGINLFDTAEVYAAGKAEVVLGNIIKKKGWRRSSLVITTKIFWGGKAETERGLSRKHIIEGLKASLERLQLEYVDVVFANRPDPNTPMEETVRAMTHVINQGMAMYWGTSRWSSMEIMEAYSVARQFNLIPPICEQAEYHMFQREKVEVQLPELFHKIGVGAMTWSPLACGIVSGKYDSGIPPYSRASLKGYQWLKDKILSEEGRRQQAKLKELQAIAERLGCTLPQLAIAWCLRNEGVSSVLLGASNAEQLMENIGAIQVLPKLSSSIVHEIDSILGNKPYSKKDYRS
Chain of Alpha-2C adrenergic receptor (Homo sapiens) (P18825 whole entry, looked up): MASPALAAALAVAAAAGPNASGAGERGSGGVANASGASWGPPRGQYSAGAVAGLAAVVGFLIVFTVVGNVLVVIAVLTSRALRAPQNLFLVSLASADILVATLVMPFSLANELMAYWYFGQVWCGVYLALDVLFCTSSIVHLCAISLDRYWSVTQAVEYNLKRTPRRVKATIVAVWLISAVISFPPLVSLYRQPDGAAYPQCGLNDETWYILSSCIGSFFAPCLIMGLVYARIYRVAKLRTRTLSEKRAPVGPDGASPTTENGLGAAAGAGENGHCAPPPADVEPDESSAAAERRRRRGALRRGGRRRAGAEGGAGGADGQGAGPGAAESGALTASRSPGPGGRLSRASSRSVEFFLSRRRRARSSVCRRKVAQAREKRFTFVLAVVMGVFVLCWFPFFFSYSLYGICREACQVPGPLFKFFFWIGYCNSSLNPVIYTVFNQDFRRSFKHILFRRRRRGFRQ

The term inhibition denotes the relative decrease from the control value, in per cent. In the case of `O=C(CSc1nnnn1-c1ccccc1)c1cc2ccccc2oc1=O`, the cell count in experiment [1] worked out at 788. Besides, the inhibition in experiment [1] was -8.3% (inactive); in experiment [3] it was -39.8% (inactive); in experiment [7] it was 1.78% (inactive); in experiment [8] it was -14.1% (inactive). Also, the inhibition of aggregation in experiment [2] was -9.6% (inactive). In addition, the nuclei count in experiment [2] came out at 124%; in experiment [3], 117%. Further, in experiment [4], the fluorescence slope was -0.647 (inactive). Besides, in experiment [5], the NADPH fluorescence slope was -1.4e-05 (inactive). Besides, the slope in experiment [6] is 0.00672 (inactive).
With `COc1cccc(N2CCN(C(=O)C3C4C=CC5(CN(Cc6ccccc6Cl)C(=O)C35)O4)CC2)c1` (centres undefined), the cell count in experiment [1] was determined as 606. For the same molecule, the inhibition was -11.6% (inactive) in experiment [1], -66.5% (inactive) in experiment [3], -0.268% (inactive) in experiment [7] and 13.1% (inactive) in experiment [8]. For the same molecule, the inhibition of aggregation in experiment [2] is -3% (inactive). Moreover, the nuclei count in experiment [2] was found to be 58.2%; in experiment [3], 123%. Also, the fluorescence slope in experiment [4] is -0.402 (inactive). In addition, the NADPH fluorescence slope in experiment [5] was -3.2e-05 (inactive). Further, in experiment [6], the slope was 0.00266 (inactive).
Take `O=C(CCC1COc2ccccc2O1)NCC1COc2ccccc2O1` (centres undefined): the cell count in experiment [1] came to 568. In addition, the inhibition in experiment [1] is 2.4% (inactive); in experiment [3], -72.2% (inactive); in experiment [7], 13.4% (inactive); in experiment [8], 19.2% (inactive). The inhibition of aggregation in experiment [2] was -5.5% (inactive). Also, the nuclei count was 117% in experiment [2] and 85.5% in experiment [3]. Moreover, in experiment [4], the fluorescence slope was -0.499 (inactive). Further, in experiment [5], the NADPH fluorescence slope was -2.5e-05 (inactive). Also, in experiment [6], the slope was 0.0058 (inactive).
Regarding `CCOC(=O)Cn1nc(-c2ccc(Cl)cc2)cc1N`, the cell count in experiment [1] worked out at 285. In addition, the inhibition in experiment [1] is 15.6% (inactive); in experiment [3], -2.9% (inactive); in experiment [7], -5.22% (inactive); in experiment [8] it was -25.8% (inactive). Also, the inhibition of aggregation in experiment [2] was -12% (inactive). Moreover, the nuclei count in experiment [2] amounted to 99.9%; in experiment [3] it was 111%. For the same molecule, the fluorescence slope in experiment [4] is -0.501 (inactive). Besides, in experiment [5], the NADPH fluorescence slope was -8.2e-05 (inactive). Besides, the slope in experiment [6] was 0.00497 (inactive).
Turning to `CCOC(=O)CSc1nc2cccnc2n1-c1ccc(F)cc1`, in experiment [1], the cell count was found to be 328. For the same molecule, the inhibition in experiment [1] was -0.2% (inactive); in experiment [3] it was -26.8% (inactive); in experiment [7] it was -4.88% (inactive); in experiment [8], 2.83% (inactive). For the same molecule, the inhibition of aggregation in experiment [2] was -28% (inactive). The nuclei count in experiment [2] stood at 110%; in experiment [3], 111%. The fluorescence slope in experiment [4] is -0.444 (inactive). Also, in experiment [5], the NADPH fluorescence slope was -1.6e-05 (inactive). The slope in experiment [6] is 0.0064 (inactive).
For `O=C(NCC1CCCO1)C1CCN(c2ccc(S(=O)(=O)N3CCCC3)cc2)CC1` (centres undefined), in experiment [1], the cell count turned out to be 446. The inhibition was 8.5% (inactive) in experiment [1], -38.5% (inactive) in experiment [3], 5.23% (inactive) in experiment [7] and 21.3% (inactive) in experiment [8]. Besides, the inhibition of aggregation in experiment [2] is -5.9% (inactive). For the same molecule, the nuclei count in experiment [2] worked out at 103%; in experiment [3], 108%. The fluorescence slope in experiment [4] was -0.434 (inactive). The NADPH fluorescence slope in experiment [5] was -3.3e-05 (inactive). The slope in experiment [6] is 0.0046 (inactive).
As for `CCOC(=O)c1csc(NC(=O)C2CCCCC2)n1`, the cell count in experiment [1] was 706. The inhibition in experiment [1] was -18.4% (inactive); in experiment [3], -4.9% (inactive); in experiment [7], -47.3% (inactive); in experiment [8], -124% (inactive). The inhibition of aggregation in experiment [2] is -10% (inactive). For the same molecule, the nuclei count is 90.2% in experiment [2] and 94.6% in experiment [3]. For the same molecule, the fluorescence slope in experiment [4] was -0.419 (inactive). Further, the NADPH fluorescence slope in experiment [5] was -0.000101 (inactive). Moreover, the slope in experiment [6] was 0.00464 (inactive).
Regarding `CC(=O)NC(=O)NC1CSCC1OC(C)=O` (centres undefined), the cell count in experiment [1] is 590. In addition, the inhibition in experiment [1] is 1.2% (inactive); in experiment [3], -110% (inactive); in experiment [7], 11% (inactive); in experiment [8], 12% (inactive). The inhibition of aggregation in experiment [2] was 23.1% (inactive). Besides, the nuclei count in experiment [2] was determined as 99%; in experiment [3], 132%. Further, the fluorescence slope in experiment [4] is -0.445 (inactive). In addition, the NADPH fluorescence slope in experiment [5] is -1.3e-05 (inactive). Also, the slope in experiment [6] is 0.00811 (inactive).
Regarding `CC(=O)C(Sc1ncnc2c1nnn2-c1ccc(F)cc1)C(=O)N(C)C` (centres undefined), the cell count in experiment [1] is 464. For the same molecule, the inhibition in experiment [1] was -2.2% (inactive); in experiment [3], -51.7% (inactive); in experiment [7] it was -3.3% (inactive); in experiment [8] it was -23.2% (inactive). In addition, the inhibition of aggregation in experiment [2] was 2.3% (inactive). The nuclei count is 89.3% in experiment [2] and 114% in experiment [3]. Besides, the fluorescence slope in experiment [4] was -0.492 (inactive). For the same molecule, the NADPH fluorescence slope in experiment [5] was -1.7e-05 (inactive). The slope in experiment [6] was 0.00752 (inactive).
On to `COc1ccccc1NC(=O)NCCCN1CCN(c2cccc(Cl)c2)CC1`, for which the cell count in experiment [1] amounted to 628. The inhibition in experiment [1] is -11.6% (inactive); in experiment [3] it was -47.7% (inactive); in experiment [7], -24.8% (inactive); in experiment [8], -19.5% (inactive). Besides, the inhibition of aggregation in experiment [2] was 13.1% (inactive). Moreover, the results for the nuclei count in experiment [2] and in experiment [3] were 112% and 118%, respectively. In experiment [4], the fluorescence slope is -0.556 (inactive). Also, the NADPH fluorescence slope in experiment [5] is 1e-05 (inactive). Moreover, in experiment [6], the slope is 0.00548 (inactive).
As to `NC(=O)C1CCN(C(=S)c2cccs2)CC1`, in experiment [1], the cell count was determined as 759. Moreover, the inhibition is 3.9% (inactive) in experiment [1], -69.5% (inactive) in experiment [3], 19.1% (inactive) in experiment [7] and 30.8% (inactive) in experiment [8]. The inhibition of aggregation in experiment [2] is 12.1% (inactive). The values for the nuclei count in experiment [2] and in experiment [3] were 105% and 107%, respectively. Also, the fluorescence slope in experiment [4] is -0.49 (inactive). Moreover, the NADPH fluorescence slope in experiment [5] was -1.4e-06 (inactive). Moreover, in experiment [6], the slope was 0.00525 (inactive).
On to `CCn1nc(C)c(NC(=O)c2cc(Br)ccc2Cl)c1C`, for which the cell count in experiment [1] came to 497. The inhibition was -5.8% (inactive) in experiment [1], -17.6% (inactive) in experiment [3], 14.4% (inactive) in experiment [7] and 25% (inactive) in experiment [8]. The inhibition of aggregation in experiment [2] is -21.4% (inactive). Moreover, the nuclei count in experiment [2] was determined as 111%; in experiment [3], 115%. The fluorescence slope in experiment [4] is -0.445 (inactive). The NADPH fluorescence slope in experiment [5] was -0.000104 (inactive). Besides, the slope in experiment [6] was 0.00617 (inactive).
For `CCN(CC)S(=O)(=O)c1ccc2oc(SCc3ccc(F)cc3)nc2c1`, the cell count in experiment [1] stood at 707. Besides, the inhibition is -9.4% (inactive) in experiment [1], -6.6% (inactive) in experiment [3], 1.12% (inactive) in experiment [7] and -39.5% (inactive) in experiment [8]. Also, the inhibition of aggregation in experiment [2] was 6.8% (inactive). Besides, the values for the nuclei count in experiment [2] and in experiment [3] were 104% and 110%, respectively. Moreover, the fluorescence slope in experiment [4] is -0.604 (inactive). Moreover, the NADPH fluorescence slope in experiment [5] was -6.8e-05 (inactive). Besides, in experiment [6], the slope was 0.00777 (inactive).
With `Cc1ccc(N2CC(C)Cn3c2nc2c3c(=O)n(CC(=O)OCc3ccccc3)c(=O)n2C)cc1C` (centres undefined), the cell count in experiment [1] worked out at 242. Besides, the inhibition in experiment [1] was -3.2% (inactive); in experiment [3] it was -43% (inactive); in experiment [7] it was 28.5% (inactive); in experiment [8] it was 16.6% (inactive). For the same molecule, the inhibition of aggregation in experiment [2] is 21.6% (inactive). Moreover, the nuclei count in experiment [2] was 77.7%; in experiment [3] it was 109%. Also, in experiment [4], the fluorescence slope is -0.473 (inactive). Moreover, the NADPH fluorescence slope in experiment [5] was -2.8e-05 (inactive). In experiment [6], the slope was 0.00778 (inactive).

These data come from PubChem BioAssay.
